Assay results as given in PubChem BioAssay AID1159580 (chemical genetic matrix, 2015).
Where “and” joins values, the source holds several entries; their conditions need not be identical. Equal entries are not always repeated. About 2,000 (36%) of roughly 5,500 compounds were called active. Inconclusive results (about 18%) are left out. The list shows a part of the results. Unmarked numbers belong to inactive results. Cut-off read from the data, not from the text of the source: active = normalized growth mostly below about 0.91 (no sharp cut-off); inconclusive = no clear call, values can overlap the other calls; inactive = mostly above about 0.92.

Test: chemical genetic growth profiling, strain panel (AID 1159580);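 note: tested at 20 µM; growth read once vehicle control cultures reached saturation at 30 °C; 1 = growth at the plate median or of vehicle wells; lower values mean less growth of the strain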
Conditions: S. cerevisiae deletion strains, growth OD

In the case of `CN(C)C(=O)C(CCN1CCC(O)(c2ccc(Cl)cc2)CC1)(c1ccccc1)c1ccccc1`, the normalized growth (locus YAL013W, strain DEP1, active compounds read low) is reported as 1.01, the normalized growth (locus YAL021C, strain ccr4, active compounds read low) is reported as 0.984 and the normalized growth (locus YAL026C, strain drs2, active compounds read low) is reported as 0.999. For the same molecule, the normalized growth (locus YAL030W, strain snc1, active compounds read low) was 1, the normalized growth (locus YAL040C, strain CLN3, active compounds read low) was 0.979 and the normalized growth (locus YBL061C, strain skt5, active compounds read low) was 0.99. It also gave a normalized growth (locus YBR009C, strain hhf1, active compounds read low) of 0.993, a normalized growth (locus YBR021W, strain FUR4, active compounds read low) of 0.977 and a normalized growth (locus YBR023C, strain chs3, active compounds read low) of 1.01. It also gave a normalized growth (locus YBR171W, strain sec66, active compounds read low) of 0.988, a normalized growth (locus YBR229C, strain ROT2, active compounds read low) of 0.997 and a normalized growth (locus YBR231C, strain swc5, active compounds read low) of 0.965. For the same molecule, the normalized growth (locus YBR279W, strain paf1, active compounds read low) was 0.995, the normalized growth (locus YCL011C, strain gbp2, active compounds read low) was 0.989 and the normalized growth (locus YCL016C, strain dcc1, active compounds read low) was 0.994. For the same molecule, the normalized growth (locus YCL029C, strain bik1, active compounds read low) was 1.03, the normalized growth (locus YCL061C, strain MRC1 (second series), active compounds read low) was 0.996 and the normalized growth (locus YCL061C, strain MRC1, active compounds read low) was 0.988. The normalized growth (locus YCL069W, strain vba3, active compounds read low) was 0.991, the normalized growth (locus YCR088W, strain abp1, active compounds read low) was 1 and the normalized growth (locus YDL005C, strain med2, active compounds read low) was 0.988. The normalized growth (locus YDL035C, strain GPR1, active compounds read low) was 0.965, the normalized growth (locus YDL040C, strain nat1, active compounds read low) was 0.994 and the normalized growth (locus YDL074C, strain BRE1, active compounds read low) was 0.979. The normalized growth (locus YDL101C, strain DUN1, active compounds read low) was 1, the normalized growth (locus YDL134C, strain PPH21, active compounds read low) was 1.01 and the normalized growth (locus YDL185W, strain tfp1, active compounds read low) was 1.02. It also gave a normalized growth (locus YDL192W, strain arf1, active compounds read low) of 1.02, a normalized growth (locus YDR001C, strain nth1, active compounds read low) of 1 and a normalized growth (locus YDR069C, strain doa4, active compounds read low) of 1. The normalized growth (locus YDR101C, strain arx1, active compounds read low) was 1.01, the normalized growth (locus YDR137W, strain rgp1, active compounds read low) was 1.11 and the normalized growth (locus YDR150W, strain NUM1, active compounds read low) was 1.01 and 0.999. It also gave a normalized growth (locus YDR159W, strain sac3, active compounds read low) of 0.999, a normalized growth (locus YDR162C, strain NBP2, active compounds read low) of 1 and a normalized growth (locus YDR195W, strain ref2) of 0.949. For the same molecule, the normalized growth (locus YDR297W, strain sur2, active compounds read low) was 1, the normalized growth (locus YDR318W, strain mcm21, active compounds read low) was 1.01 and the normalized growth (locus YDR334W, strain swr1, active compounds read low) was 1.01. The normalized growth (locus YDR335W, strain msn5, active compounds read low) was 1, the normalized growth (locus YDR363W, strain ESC2, active compounds read low) was 0.967 and the normalized growth (locus YDR388W, active compounds read low) was 1.02. The normalized growth (locus YDR392W, strain spt3, active compounds read low) was 0.797, the normalized growth (locus YDR502C, strain sam2, active compounds read low) was 1.01 and the normalized growth (locus YEL003W, strain gim4, active compounds read low) was 0.993. The normalized growth (locus YEL037C, strain rad23, active compounds read low) was 1, the normalized growth (locus YEL061C, strain CIN8 (second series), active compounds read low) was 1.01 and the normalized growth (locus YEL061C, strain CIN8, active compounds read low) was 1. The normalized growth (locus YER002W, strain NOP16, active compounds read low) was 1.01, the normalized growth (locus YER015W, strain faa2, active compounds read low) was 0.967 and the normalized growth (locus YER016W, strain bim1, active compounds read low) was 0.996. For the same molecule, the normalized growth (locus YER110C, active compounds read low) was 1.02, the normalized growth (locus YER111C, strain swi4, active compounds read low) was 0.98 and the normalized growth (locus YER155C, strain BEM2 (second series), active compounds read low) was 0.843 (active). It also gave a normalized growth (locus YER155C, strain BEM2, active compounds read low) of 1.01, a normalized growth (locus YER167W, strain BCK2, active compounds read low) of 0.981 and a normalized growth (locus YFR010W, strain ubp6, active compounds read low) of 0.988. The normalized growth (locus YGL078C, strain dbp3, active compounds read low) was 1.01, the normalized growth (locus YGL086W, strain mad1, active compounds read low) was 0.989 and the normalized growth (locus YGL167C, strain pmr1, active compounds read low) was 0.99. For the same molecule, the normalized growth (locus YGL173C, strain kem1, active compounds read low) was 0.981, the normalized growth (locus YGL227W, strain vid30, active compounds read low) was 1 and the normalized growth (locus YGL240W, strain doc1, active compounds read low) was 0.956. For the same molecule, the normalized growth (locus YGL248W, strain PDE1, active compounds read low) was 1, the normalized growth (locus YGL253W, strain hxk2, active compounds read low) was 1.02 and the normalized growth (locus YGR078C, strain PAC10, active compounds read low) was 1 and 0.987. It also gave a normalized growth (locus YGR135W, strain pre9, active compounds read low) of 1.01, a normalized growth (locus YGR229C, strain SMI1, active compounds read low) of 1.01 and a normalized growth (locus YGR252W, strain gcn5, active compounds read low) of 0.871. The normalized growth (locus YHR013C, strain ard1, active compounds read low) was 0.955, the normalized growth (locus YHR027C, strain rpn1, active compounds read low) was 0.999 and the normalized growth (locus YHR030C, strain SLT2, active compounds read low) was 1.01 and 0.969. The normalized growth (locus YHR079C, strain IRE1 (second series), active compounds read low) was 1.02, the normalized growth (locus YHR079C, strain IRE1, active compounds read low) was 0.987 and the normalized growth (locus YHR094C, strain hxt1, active compounds read low) was 1.01. It also gave a normalized growth (locus YHR129C, strain ARP1, active compounds read low) of 1, a normalized growth (locus YHR142W, strain chs7, active compounds read low) of 1.01 and a normalized growth (locus YHR200W, strain rpn10, active compounds read low) of 0.997. The normalized growth (locus YIL066C, strain RNR3, active compounds read low) was 1, the normalized growth (locus YIL073C, strain SPO22, active compounds read low) was 1.05 and the normalized growth (locus YIL125W, strain kgd1, active compounds read low) was 1.01. For the same molecule, the normalized growth (locus YIR030C, strain dcg1, active compounds read low) was 1.02, the normalized growth (locus YJL092W, strain hpr5, active compounds read low) was 0.994 and the normalized growth (locus YJL095W, strain BCK1 (second series), active compounds read low) was 0.993. For the same molecule, the normalized growth (locus YJL095W, strain BCK1, active compounds read low) was 1 and 0.99, the normalized growth (locus YJL115W, strain asf1, active compounds read low) was 0.978 and the normalized growth (locus YJL129C, strain trk1, active compounds read low) was 0.941. For the same molecule, the normalized growth (locus YJL134W, strain LCB3, active compounds read low) was 1.01, the normalized growth (locus YJL154C, strain vps35, active compounds read low) was 0.998 and the normalized growth (locus YJL164C, strain tpk1, active compounds read low) was 0.994. The normalized growth (locus YJL166W, strain qcr8, active compounds read low) was 0.967, the normalized growth (locus YJL168C, strain set2, active compounds read low) was 1.01 and the normalized growth (locus YJL187C, strain SWE1 (second series), active compounds read low) was 1.02. It also gave a normalized growth (locus YJR043C, strain POL32, active compounds read low) of 0.986 and a normalized growth (locus YJR066W, strain TOR1, active compounds read low) of 0.928.
